Test results taken from PubChem BioAssay.
For some assays here: Results with a measured potency or affinity are listed apart. Active and inactive are the calls of the source. Unless noted, how the calls were made is not given here.

Assays:
[1] = antimalarial activity against Dd2 strain (AID 2302;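 active means growth inhibition above 50% at the single 2 µM test dose, taken to imply half-maximal potency below 2 µM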;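 further: 0% = DMSO untreated growth and 100% = chloroquine plus artemisinin killed control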); conditions: P. falciparum Dd2 in RBCs, LDH growth readout, 72 h; at 2 µM; hits give high values
[2] = HepG2 cytotoxicity, primary screen, cytotoxicity control for P. falciparum antimalarial project, cell-based, ATP luminescence (AID 2303;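 active means inhibition above 50%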;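 further: 0% = DMSO wells and 100% = digitonin-killed cells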); conditions: HepG2 viability, 24-48 h, at 10 µM, hits give high values
[3] = biological target: L-lactate dehydrogenase (Plasmodium falciparum (isolate CDC / Honduras)) (UniProt Q27743); test: PfLDH activity inhibition – cell lysate, 3D7 strain, counter-screen for P. falciparum growth inhibition project (AID 2304);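 further: 0% = vehicle and 100% = reference inhibitor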; conditions: P. falciparum 3D7 crude extract, LDH APAD/NBT absorbance; at 2 µM; hits give high values
L-lactate dehydrogenase (Plasmodium falciparum (isolate CDC / Honduras)), sequence (Q27743 whole entry, looked up): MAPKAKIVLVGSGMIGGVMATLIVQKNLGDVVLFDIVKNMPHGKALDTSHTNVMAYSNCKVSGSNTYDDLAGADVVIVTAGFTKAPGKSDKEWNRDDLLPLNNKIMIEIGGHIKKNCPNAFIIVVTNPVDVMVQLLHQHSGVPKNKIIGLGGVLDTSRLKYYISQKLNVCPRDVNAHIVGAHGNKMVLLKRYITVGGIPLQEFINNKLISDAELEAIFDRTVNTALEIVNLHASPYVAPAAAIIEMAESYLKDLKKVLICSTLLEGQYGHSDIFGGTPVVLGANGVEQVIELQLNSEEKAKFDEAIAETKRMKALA

[4] = inhibition of 3D7 malaria parasite growth – strain 3D7 (AID 2306);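 further: 0% = DMSO wells and 100% = chloroquine plus artemisinin control wells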; conditions: P. falciparum 3D7 erythrocytic growth, LDH absorbance, 72 h; at 2 µM; hits give high values
[5] = biological target: Calcium-dependent protein kinase 1 (Plasmodium falciparum (isolate 3D7)) (UniProt P62344); test: PfCDPK1 kinase inhibitors, biochemical, TCAMS library (AID 1159585; cut-off not given, nearly all actives have IC50 up to about 0.98 µM;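 further: inhibitors leave more ATP so luminescence rises with inhibition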); conditions: recombinant PfCDPK1, Kinase-Glo ATP depletion luminescence
Calcium-dependent protein kinase 1 (Plasmodium falciparum (isolate 3D7)), sequence (P62344 whole entry, looked up): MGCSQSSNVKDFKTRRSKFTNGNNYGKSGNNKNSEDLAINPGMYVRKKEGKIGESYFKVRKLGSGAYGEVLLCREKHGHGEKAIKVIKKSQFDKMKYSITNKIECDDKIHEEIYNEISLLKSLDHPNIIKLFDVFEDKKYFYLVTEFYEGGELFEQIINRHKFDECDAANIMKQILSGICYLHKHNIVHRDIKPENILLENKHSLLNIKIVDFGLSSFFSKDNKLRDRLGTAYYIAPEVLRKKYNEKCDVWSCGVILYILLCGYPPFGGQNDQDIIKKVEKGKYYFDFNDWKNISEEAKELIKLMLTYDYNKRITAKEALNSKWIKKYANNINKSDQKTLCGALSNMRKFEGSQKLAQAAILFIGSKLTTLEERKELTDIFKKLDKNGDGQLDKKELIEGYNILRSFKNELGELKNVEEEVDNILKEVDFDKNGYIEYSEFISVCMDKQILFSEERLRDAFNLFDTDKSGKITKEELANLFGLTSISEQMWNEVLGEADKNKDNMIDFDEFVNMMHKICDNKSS

[6] = biological target: Plasmodium falciparum protein kinase 6 (PK6, PF3D7_1337100) (UniProt Q8IDW1); test: PfPK6 kinase inhibitors, biochemical, TCAMS library (AID 1159586); conditions: recombinant PfPK6, Kinase-Glo ATP depletion luminescence
Plasmodium falciparum protein kinase 6 (PK6, PF3D7_1337100), sequence (Q8IDW1 1-305): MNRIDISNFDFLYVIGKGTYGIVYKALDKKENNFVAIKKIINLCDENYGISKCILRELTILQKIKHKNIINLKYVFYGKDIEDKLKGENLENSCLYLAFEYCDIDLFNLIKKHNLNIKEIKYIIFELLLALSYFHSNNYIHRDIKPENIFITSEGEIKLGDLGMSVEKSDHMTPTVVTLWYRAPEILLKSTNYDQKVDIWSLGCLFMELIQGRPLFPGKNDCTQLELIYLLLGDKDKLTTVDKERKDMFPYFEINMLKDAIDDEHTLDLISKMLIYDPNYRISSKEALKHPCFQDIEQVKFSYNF

[7] = biological target: Protein kinase 7 (PK7), Plasmodium falciparum 3D7 (PF3D7_0213400) (UniProt Q7YTF7); test: inhibition of Plasmodium PK7 catalytic activity – biochemical, TCAMS antimalarial set, Kinase-Glo luminescence (AID 1159587); conditions: recombinant PfPK7, Kinase-Glo ATP depletion luminescence
Protein kinase 7 (PK7), Plasmodium falciparum 3D7 (PF3D7_0213400), sequence (Q7YTF7 1-343): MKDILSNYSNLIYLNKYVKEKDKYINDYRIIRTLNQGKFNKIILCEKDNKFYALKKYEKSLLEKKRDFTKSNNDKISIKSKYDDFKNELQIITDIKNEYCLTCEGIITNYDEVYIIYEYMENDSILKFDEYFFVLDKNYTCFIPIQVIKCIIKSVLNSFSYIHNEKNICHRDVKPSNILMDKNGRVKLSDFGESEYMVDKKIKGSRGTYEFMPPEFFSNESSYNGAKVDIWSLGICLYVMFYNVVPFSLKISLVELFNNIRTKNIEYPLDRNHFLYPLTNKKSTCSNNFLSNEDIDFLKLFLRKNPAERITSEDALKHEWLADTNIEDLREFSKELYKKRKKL

[8] = biological target: Calcium-dependent protein kinase 4 (Plasmodium falciparum (isolate 3D7)) (UniProt Q8IBS5); test: PfCDPK4 kinase inhibitors, biochemical, TCAMS library (AID 1159588; cut-off not given, nearly all actives have IC50 up to about 0.91 µM); conditions: recombinant PfCDPK4, Kinase-Glo ATP depletion luminescence
Calcium-dependent protein kinase 4 (Plasmodium falciparum (isolate 3D7)), sequence (Q8IBS5 whole entry, looked up): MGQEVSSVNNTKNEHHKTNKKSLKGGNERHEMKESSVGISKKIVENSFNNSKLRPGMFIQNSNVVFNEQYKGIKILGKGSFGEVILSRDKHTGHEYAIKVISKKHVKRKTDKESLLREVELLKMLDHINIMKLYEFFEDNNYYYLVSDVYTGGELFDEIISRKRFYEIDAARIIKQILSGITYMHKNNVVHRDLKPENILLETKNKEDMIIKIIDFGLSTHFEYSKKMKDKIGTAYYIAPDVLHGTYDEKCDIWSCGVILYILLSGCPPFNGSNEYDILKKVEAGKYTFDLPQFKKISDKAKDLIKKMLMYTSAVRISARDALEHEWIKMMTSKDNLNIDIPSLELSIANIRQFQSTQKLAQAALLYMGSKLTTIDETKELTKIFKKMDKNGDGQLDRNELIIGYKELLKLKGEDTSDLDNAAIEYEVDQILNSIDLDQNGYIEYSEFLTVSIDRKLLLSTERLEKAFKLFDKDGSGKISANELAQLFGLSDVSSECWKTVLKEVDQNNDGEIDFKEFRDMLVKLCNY

NC1=NC2(CCCCC2)N(OCCCOc2cccc3ccccc23)C(N)=N1
active: growth inhibition [1] 96% | inhibition [2] 67% | growth inhibition [4] 95%
inactive: inhibition [3] -2% | outcome [5] | outcome [6] | outcome [7] | outcome [8]

CC(C)CNCc1cccc(-c2cccc(CN(CCCN3CCN(C)CC3)C(=O)CCC3CCCC3)c2)c1
inactive: inhibition [2] 45% | inhibition [3] -7% | outcome [5] | outcome [6] | outcome [7] | outcome [8]
active: growth inhibition [1] 96% | growth inhibition [4] 100%

CN1CCN(c2ccnc3cc4c(cc23)N(C(=O)Nc2ccc3c(c2)CCCC3=O)CC4)CC1
inactive: inhibition [2] 5% | inhibition [3] -5% | outcome [5] | outcome [6] | outcome [7] | outcome [8]
active: growth inhibition [1] 64% | growth inhibition [4] 100%

COc1ccc(CCNCCCCCCNCCc2ccc(Cl)c3ccccc23)cc1OC
active: inhibition [2] 100% | growth inhibition [4] 100%
inactive: growth inhibition [1] 28% | inhibition [3] 6% | outcome [5] | outcome [6] | outcome [7] | outcome [8]

Fc1cc(CN2CCCC2)ccc1OCCCN1CCN(c2cccc(Cl)c2Cl)CC1
active: inhibition [2] 67% | growth inhibition [4] 82%
inactive: growth inhibition [1] 15% | inhibition [3] -1% | outcome [5] | outcome [6] | outcome [7] | outcome [8]

Cc1ccc(-c2nc3ccccc3o2)cc1NCc1cc(Cc2ccccc2)ccc1O
inactive: inhibition [2] 45% | inhibition [3] -4% | outcome [5] | outcome [6] | outcome [7] | outcome [8]
active: growth inhibition [1] 50% | growth inhibition [4] 82%

O=C(Nc1cccc(-c2ccc(-c3nc4ccc(C(F)(F)F)cc4[nH]3)cc2)c1)c1cnc[nH]1
inactive: growth inhibition [1] 21% | inhibition [2] 16% | inhibition [3] -3% | outcome [5] | outcome [6] | outcome [7] | outcome [8]
active: growth inhibition [4] 91%

c1ccc(-n2cncn2)cc1
inactive: inhibition [2] 0% | inhibition [3] 6% | outcome [5] | outcome [6] | outcome [7] | outcome [8]
active: growth inhibition [1] 96% | growth inhibition [4] 93%

Nc1nc(N)c2c(ccc3c2cnn3S(=O)(=O)N2CCCC2)n1
active: inhibition [2] 70% | growth inhibition [4] 93%
inactive: growth inhibition [1] 3% | inhibition [3] 2% | outcome [5] | outcome [6] | outcome [7] | outcome [8]

CC(C)(C)c1ccc(NC(=O)c2ccc(CN3CCCN(Cc4ccc(F)cc4)CC3)cc2)cc1
active: inhibition [2] 55% | growth inhibition [4] 87%
inactive: growth inhibition [1] 7% | inhibition [3] -1% | outcome [5] | outcome [6] | outcome [7] | outcome [8]

N=C(N)c1ccc(-c2cc3ccc(C(=N)N)cc3[nH]2)cc1
active: growth inhibition [1] 99% | growth inhibition [4] 99%
inactive: inhibition [2] 18% | inhibition [3] -2% | outcome [5] | outcome [6] | outcome [7] | outcome [8]

COc1ccc(O)c(C(=O)c2cc(C(=O)NC3CCCCC3)c(=O)n(C3CCCCC3)c2)c1
active: growth inhibition [1] 62% | growth inhibition [4] 99%
inactive: inhibition [2] 8% | inhibition [3] 3% | outcome [5] | outcome [6] | outcome [7] | outcome [8]

CN1CCC(N2CCN(Cc3ccc(-c4ccc(-c5nc6ccccc6[nH]5)s4)cc3)CC2)CC1
inactive: inhibition [3] -3% | outcome [5] | outcome [6] | outcome [7] | outcome [8]
active: growth inhibition [1] 100% | inhibition [2] 62% | growth inhibition [4] 101%

COc1cc(-c2ccccc2)ccc1C(=O)Nc1ccc2c(c1)N(C)CCC2
inactive: inhibition [2] 15% | inhibition [3] -4% | outcome [5] | outcome [6] | outcome [7] | outcome [8]
active: growth inhibition [1] 75% | growth inhibition [4] 85%

Cc1cccc2[nH]c(-c3ccc(-c4ccc(CN5CCCC(N)C5)cc4)s3)nc12 (stereo not given)
inactive: inhibition [2] 29% | inhibition [3] -9% | outcome [5] | outcome [6] | outcome [7] | outcome [8]
active: growth inhibition [1] 100% | growth inhibition [4] 101%

Fc1ccc2nc(-c3ccc(-c4ccc(CNCCc5cccnc5)cc4)s3)[nH]c2c1
inactive: inhibition [2] 40% | inhibition [3] -7% | outcome [5] | outcome [6] | outcome [7] | outcome [8]
active: growth inhibition [1] 99% | growth inhibition [4] 100%

COc1cc(NC(=O)c2cc([N+](=O)[O-])ccc2NC(=O)CNC2CCCC(C)C2C)cc(OC)c1 (stereo not given)
inactive: inhibition [2] 21% | inhibition [3] 4% | outcome [5] | outcome [6] | outcome [7] | outcome [8]
active: growth inhibition [1] 80% | growth inhibition [4] 97%

N=C(N)c1ccc(NC(=O)c2cc(Sc3ccc(O)c(C(=O)Nc4ccc(C(=N)N)cc4)c3)ccc2O)cc1
active: growth inhibition [1] 87% | growth inhibition [4] 93%
inactive: inhibition [2] 11% | inhibition [3] 2% | outcome [5] | outcome [6] | outcome [7] | outcome [8]

CCCCN(CCCC)CCCCNc1c2ccc(Cl)cc2nc2ccc(OC)cc12
active: growth inhibition [1] 96% | inhibition [2] 68% | growth inhibition [4] 101%
inactive: inhibition [3] 2% | outcome [5] | outcome [6] | outcome [7] | outcome [8]

Oc1ccc(Cc2cc(Oc3c(I)cc(CCc4ncc[nH]4)cc3I)ccc2O)cc1
active: growth inhibition [4] 101%
inactive: growth inhibition [1] 32% | inhibition [2] 10% | inhibition [3] -3% | outcome [5] | outcome [6] | outcome [7] | outcome [8]

N#Cc1ccc(N[C@@H](CC2CCCCC2)C(=O)Nc2ccc(-c3ccccc3)cc2)c2ccccc12
inactive: inhibition [2] 34% | inhibition [3] -8% | outcome [5] | outcome [6] | outcome [7] | outcome [8]
active: growth inhibition [1] 99% | growth inhibition [4] 100%

O=C(NCCCCCN1CCC(c2c[nH]c3ccccc23)CC1)Nc1cccc(Br)c1
inactive: growth inhibition [1] -3% | inhibition [2] 39% | inhibition [3] 3% | outcome [5] | outcome [6] | outcome [7] | outcome [8]
active: growth inhibition [4] 84%

COc1ccc2c(NN=Cc3cccc(F)c3)ccnc2c1
inactive: inhibition [2] 49% | inhibition [3] -5% | outcome [5] | outcome [6] | outcome [7] | outcome [8]
active: growth inhibition [1] 95% | growth inhibition [4] 101%

CCC(C)OC(=O)C1=C(C)NC2=C(C(=O)CC(c3ccc(OC)c(OC)c3)C2)C1c1ccc(C)o1 (stereo not given)
active: growth inhibition [1] 82% | growth inhibition [4] 93%
inactive: inhibition [2] 6% | inhibition [3] 2% | outcome [5] | outcome [6] | outcome [7] | outcome [8]

O=[N+]([O-])c1cccc(CNCC2CCC(CNCc3cccc([N+](=O)[O-])c3)CC2)c1 (stereo not given)
active: growth inhibition [1] 76% | growth inhibition [4] 100%
inactive: inhibition [2] 39% | inhibition [3] -1% | outcome [5] | outcome [6] | outcome [7] | outcome [8]

Oc1cccc(Nc2ccnc3cc(-c4ccccn4)ccc23)c1
active: growth inhibition [1] 98% | growth inhibition [4] 96%
inactive: inhibition [2] 24% | inhibition [3] -3% | outcome [5] | outcome [6] | outcome [7] | outcome [8]

C#CCOc1ccc2ccccc2c1CNCCCCCCNCc1c(OCC#C)ccc2ccccc12
inactive: inhibition [3] -3% | outcome [5] | outcome [6] | outcome [7] | outcome [8]
active: growth inhibition [1] 98% | inhibition [2] 100% | growth inhibition [4] 100%

Cc1ccc(Nc2nc3cc(Nc4ccnc(Nc5ccc(CS(C)(=O)=O)cc5)n4)ccc3o2)cc1
active: growth inhibition [1] 66% | inhibition [2] 54% | growth inhibition [4] 99%
inactive: inhibition [3] 2% | outcome [5] | outcome [6] | outcome [7] | outcome [8]

c1cc(-c2ccc(CNCc3ccsc3)cc2)cc(-c2nc3ccccc3[nH]2)c1
active: growth inhibition [1] 82% | growth inhibition [4] 101%
inactive: inhibition [2] 46% | inhibition [3] 2% | outcome [5] | outcome [6] | outcome [7] | outcome [8]

CCC[C@@H]([C@@H](CC1CCCCC1)C(=O)N[C@@H](CCOC(=O)NCC)C(=O)Nc1nccs1)N(O)C=O
inactive: inhibition [2] -13% | inhibition [3] -7% | outcome [5] | outcome [6] | outcome [7] | outcome [8]
active: growth inhibition [1] 79% | growth inhibition [4] 101%

CCOc1ccc2nc(C)cc(NN=Cc3ccccc3)c2c1
inactive: growth inhibition [1] 8% | inhibition [2] 5% | inhibition [3] -3% | outcome [5] | outcome [6] | outcome [7] | outcome [8]
active: growth inhibition [4] 96%

NC1CCCN(Cc2cccc(-c3ccc(-c4nc5ccccc5[nH]4)s3)c2)C1 (stereo not given)
inactive: inhibition [2] 21% | inhibition [3] -2% | outcome [5] | outcome [6] | outcome [7] | outcome [8]
active: growth inhibition [1] 88% | growth inhibition [4] 98%

CC1CN(Cc2cccc(C#N)c2)CCN1c1ccc(NC(=O)c2cccs2)cc1 (stereo not given)
active: growth inhibition [1] 93% | growth inhibition [4] 94%
inactive: inhibition [2] 4% | inhibition [3] 5% | outcome [5] | outcome [6] | outcome [7] | outcome [8]

Cc1cccc2[nH]c(-c3cccc(-c4ccc(NC(=O)CN5CCN(C)CC5)cc4)c3)nc12
inactive: inhibition [2] 45% | inhibition [3] -8% | outcome [5] | outcome [6] | outcome [7] | outcome [8]
active: growth inhibition [1] 99% | growth inhibition [4] 101%

COc1ccc(-c2cc3ncn(CC(=O)N4CCN(c5cccc(OC)c5)CC4)c(=O)c3s2)cc1
inactive: growth inhibition [1] 26% | inhibition [2] 49% | inhibition [3] -7% | outcome [5] | outcome [6] | outcome [7] | outcome [8]
active: growth inhibition [4] 84%

COc1ccc2nccc([C@@H](O)CN3CCC(NCc4ccc(OC)c(NC(C)=O)c4)CC3)c2c1
active: growth inhibition [4] 90%
inactive: growth inhibition [1] 0% | inhibition [2] -5% | inhibition [3] -4% | outcome [5] | outcome [6] | outcome [7] | outcome [8]

O=C(Nc1ccc(Br)cc1)Nc1ccc(Cn2ncc(N3CCCNCC3)c(Cl)c2=O)cc1
inactive: growth inhibition [1] 15% | inhibition [2] -7% | inhibition [3] -1% | outcome [5] | outcome [6] | outcome [7] | outcome [8]
active: growth inhibition [4] 87%

CS(=O)(=O)CCNc1cc(N2CCc3ncnc(Nc4ccc(OCc5cccc(F)c5)c(Cl)c4)c3C2)ncn1
active: growth inhibition [1] 50% | growth inhibition [4] 96%
inactive: inhibition [2] -17% | inhibition [3] 5% | outcome [5] | outcome [6] | outcome [7] | outcome [8]

Cc1ccc(NC(=O)c2ccc3ncccc3c2)cc1OC1CCN(Cc2ccc(F)cc2)CC1
inactive: growth inhibition [1] 22% | inhibition [2] 6% | inhibition [3] 1% | outcome [5] | outcome [6] | outcome [7] | outcome [8]
active: growth inhibition [4] 91%

NC(=O)c1cc2nc(Nc3ccc(F)cc3)nc(NC3CCC3)c2[nH]1
active: growth inhibition [1] 102% | growth inhibition [4] 102%
inactive: inhibition [2] 0% | inhibition [3] 3% | outcome [5] | outcome [6] | outcome [7] | outcome [8]
